# From PubChem BioAssay (EPA / NIEHS)
# Results filed as inconclusive are left out. Activity calls are given as the source filed them. Rule for the calls, unless noted: active = hit-call score of the fitted dose curve at least 0.9, where 1 is the maximum; inconclusive = response in the unintended direction; inactive = score below 0.9.
# How the values were obtained:
# [1] = CCTE_Padilla_ZF_144hpf_TERATOSCORE: (Legacy) CCTE's 144 Hour Post-fertilization zebrafish Assay Teratoscore, Padilla Lab (AID 2283679; active = hit-call score of the fitted dose curve at least 0.9, where 1 is the maximum; inactive = score below 0.9;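 for AC50: zebrafish embryos with chorions exposed by immersion from 6-8 hpf to 5 dpf with daily renewal; teratogenicity score from eye scoring of death hatching and malformations at 144 hpf; higher score means more developmental defects relative to DMSO baseline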)
# How it was run: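 Larvae scored by eye at 144 hpf for death, hatching and malformations after a day in clean Hanks'. Before that, daily-renewed exposure at 80 uM (0.4% DMSO, 26C) from roughly 6-8 hpf through 5 dpf, 4 embryos per chemical.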
# [2] = read-out: Broad substrate specificity ATP-binding cassette transporter ABCG2 (Homo sapiens) (UniProt Q9UNQ0); assay: CLD_ABCG2_24hr: CellzDirect (CLD) Gene Expression Assay for ABC Transporter (ABCG2) at 24 hours (AID 2283685)
# How it was run: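 ABCG2 mRNA induction, read as gain of chemiluminescent signal over 0.2% DMSO, was measured by quantitative nuclease protection at 24 h. Cultured human liver hepatocytes were given fresh dosing solutions of test chemicals at several concentrations each day.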
# [3] = read-out: Cytochrome P450 2B6 (Homo sapiens) (UniProt P20813); assay: CLD_CYP2B6_24hr: CellzDirect (CLD) Gene Expression Assay for xenobiotic metabolism (CYP2B6) at 24 hours (AID 2283686)
# How it was run: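 qNPA chemiluminescent measurement of mRNA at 24 hours in human primary hepatocyte cultures from two donor preparations, with daily fresh dosing and 0.2% DMSO vehicle as baseline. Morphology-based cytotoxicity flagged yes/no.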
# [4] = read-out: sulfotransferase (SULT2A), SULT2A1 (gene 6822); assay: CLD_SULT2A_24hr: CellzDirect (CLD) Gene Expression Assay for sulfotransferase (SULT2A) at 24 hours (AID 2283694);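 for AC50: potency for increased SULT2A1 mRNA level as induction over DMSO baseline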
# How it was run: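 mRNA is measured by qNPA: probe hybridisation, S1 nuclease digestion, chemiluminescence, in lysates from human primary hepatocytes harvested 24 h after daily dosing. Vehicle was 0.2% DMSO. Phase-contrast microscopy flagged cytotoxicity (yes/no).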
# [5] = read-out: glucuronosyltransferase (UGT1A1), UGT1A1 (gene 54658); assay: CLD_UGT1A1_24hr: CellzDirect (CLD) Gene Expression Assay for glucuronosyltransferase (UGT1A1) at 24 hours (AID 2283696)
# How it was run: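 UGT1A1 transcript induction was measured by quantitative nuclease protection assay (chemiluminescence) in human hepatocyte cultures 24 h after daily fresh dosing, with 0.2% DMSO as vehicle and baseline.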
# [6] = read-out: Cytochrome P450 2B6 (Homo sapiens) (UniProt P20813); assay: CLD_CYP2B6_48hr: CellzDirect (CLD) Gene Expression Assay for xenobiotic metabolism (CYP2B6) at 48 hours (AID 2283699);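 note: actives raise transcript level above DMSO so potency reflects induction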
# How it was run: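 CYP2B6 transcript induction, read by quantitative nuclease protection (S1 digestion, chemiluminescent detection) 48 h after dosing, is fitted upward against 0.2% DMSO. Cultured human liver primary cells, two donor preparations, received fresh chemical daily over multiple concentrations.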
# [7] = read-out: xenobiotic metabolism (CYP1A2), CYP1A2 (gene 1544); assay: CLD_CYP1A2_24hr: CellzDirect (CLD) Gene Expression Assay for xenobiotic metabolism (CYP1A2) at 24 hours (AID 2283683)
# How it was run: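 CYP1A2 mRNA induction measured by quantitative nuclease protection (chemiluminescent) in human primary hepatocytes 24 h after multi-concentration chemical dosing with daily fresh solutions. DMSO (0.2%) baseline; positive-direction fitting; morphology-based cytotoxicity noted.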
# [8] = read-out: Cytochrome P450 3A4 (Homo sapiens) (UniProt P08684); assay: CLD_CYP3A4_48hr: CellzDirect (CLD) Gene Expression Assay for xenobiotic metabolism (CYP3A4) at 48 hours (AID 2283698)
# How it was run: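 CYP3A4 induction read by qNPA chemiluminescence after 48 h, with fresh dosing solutions on consecutive days, in cultured human hepatocytes (two donors). Vehicle 0.2% DMSO as baseline; microscopy-based cytotoxicity annotated yes/no alongside data.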
# [9] = read-out: Cytochrome P450 3A4 (Homo sapiens) (UniProt P08684); assay: CLD_CYP3A4_24hr: CellzDirect (CLD) Gene Expression Assay for xenobiotic metabolism (CYP3A4) at 24 hours (AID 2283689)
# How it was run: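 CYP3A4 mRNA induction read by quantitative nuclease protection (chemiluminescence) 24 hr after dosing. Cultured human hepatocytes (two donor preparations) treated daily, vehicle 0.2% DMSO; phase-contrast morphology annotates cytotoxicity.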
# [10] = read-out: Glyceraldehyde-3-phosphate dehydrogenase (Homo sapiens) (UniProt P04406); assay: CLD_GAPDH_24hr: CellzDirect (CLD) Gene Expression Assay for Baseline Control (Glyceraldehyde 3-phosphate dehydrogenase) at 24 hours (AID 2283692)
# How it was run: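 GAPDH baseline-control readout: qNPA chemiluminescent mRNA signal in human primary hepatocytes harvested 24 h after daily dosing, normalised to 0.2% DMSO with positive fitting direction; cytotoxicity annotated by phase-contrast morphology.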
# [11] = read-out: ABC Transporter (ABCB1), ABCB1 (gene 5243); assay: CLD_ABCB1_48hr: CellzDirect (CLD) Gene Expression Assay for ABC Transporter (ABCB1) at 48 hours (AID 2283695)
# How it was run: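 ABCB1 mRNA was measured by quantitative nuclease protection assay (chemiluminescence) 48 h after dosing. Human hepatocyte cultures from two separate donors received fresh dosing solutions daily for two days, with 0.2% DMSO as vehicle. Positive-direction fit against DMSO.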
# [12] = read-out: organic anion transporter (SLCO1B1), SLCO1B1 (gene 10599); assay: CLD_SLCO1B1_24hr: CellzDirect (CLD) Gene Expression Assay for organic anion transporter (SLCO1B1) at 24 hours (AID 2283690)
# How it was run: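 SLCO1B1 mRNA induction read at 24 h by quantitative nuclease protection assay (chemiluminescence), analyzed against DMSO baseline. Human hepatocyte cultures from separate donors received fresh dosing solutions daily; vehicle 0.2% DMSO; cytotoxicity flagged by phase-contrast morphology.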
# [13] = read-out: Cytochrome P450 2C19 (Homo sapiens) (UniProt P33261); assay: CLD_CYP2C19_48hr: CellzDirect (CLD) Gene Expression Assay for xenobiotic metabolism (CYP2C19) at 48 hours (AID 2283700);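 note: fitted upward so actives raise CYP2C19 mRNA above the 0.2% DMSO vehicle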
# How it was run: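 CYP2C19 mRNA induction read by chemiluminescent quantitative nuclease protection assay after 48 h, with fresh compound added daily for two days to cultured human liver hepatocytes. Activity fitted upward against 0.2% DMSO vehicle.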
# [14] = read-out: Glyceraldehyde-3-phosphate dehydrogenase (Homo sapiens) (UniProt P04406); assay: CLD_GAPDH_6hr: CellzDirect (CLD) Gene Expression Assay for Baseline Control (Glyceraldehyde 3-phosphate dehydrogenase) at 6 hours (AID 2283681);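 note: active means increased signal relative to DMSO vehicle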
# How it was run: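 GAPDH baseline-control readout from qNPA (S1 nuclease digestion, probe hybridization, chemiluminescence) in lysates of cultured human hepatocytes harvested 6 h post-dosing. Chemicals tested at multiple concentrations versus 0.2% DMSO vehicle; microscopy-based cytotoxicity flagged yes/no.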
# [15] = read-out: Cytochrome P450 2C19 (Homo sapiens) (UniProt P33261); assay: CLD_CYP2C19_24hr: CellzDirect (CLD) Gene Expression Assay for xenobiotic metabolism (CYP2C19) at 24 hours (AID 2283687);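 note: activity means mRNA induction above DMSO vehicle baseline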
# How it was run: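 CYP2C19 mRNA was quantified by qNPA chemiluminescence after 24 h of daily dosing of cultured human primary hepatocytes from two donors; vehicle was 0.2% DMSO, and increases over DMSO baseline were fitted.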
# [16] = read-out: Cytochrome P450 2C9 (Homo sapiens) (UniProt P11712); assay: CLD_CYP2C9_24hr: CellzDirect (CLD) Gene Expression Assay for xenobiotic metabolism (CYP2C9) at 24 hours (AID 2283688)
# How it was run: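 Induction of CYP2C9 mRNA was quantified by quantitative nuclease protection assay (chemiluminescence), gain of signal versus 0.2% DMSO vehicle, 24 h after dosing. Human primary hepatocytes (two donors) received fresh chemical daily at multiple concentrations; morphology-based cytotoxicity flagged yes/no.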
# Glyceraldehyde-3-phosphate dehydrogenase (Homo sapiens), sequence (P04406 whole entry, looked up): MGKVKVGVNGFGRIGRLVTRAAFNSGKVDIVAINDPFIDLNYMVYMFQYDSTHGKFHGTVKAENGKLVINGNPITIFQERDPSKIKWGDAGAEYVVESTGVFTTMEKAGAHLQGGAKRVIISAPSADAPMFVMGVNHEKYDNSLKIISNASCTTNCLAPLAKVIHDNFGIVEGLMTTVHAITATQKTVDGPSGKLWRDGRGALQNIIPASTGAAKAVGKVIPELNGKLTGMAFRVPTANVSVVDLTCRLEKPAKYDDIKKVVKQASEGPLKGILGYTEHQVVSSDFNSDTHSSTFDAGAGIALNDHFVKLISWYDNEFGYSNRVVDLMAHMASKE
# Cytochrome P450 2C19 (Homo sapiens), sequence (P33261 whole entry, looked up): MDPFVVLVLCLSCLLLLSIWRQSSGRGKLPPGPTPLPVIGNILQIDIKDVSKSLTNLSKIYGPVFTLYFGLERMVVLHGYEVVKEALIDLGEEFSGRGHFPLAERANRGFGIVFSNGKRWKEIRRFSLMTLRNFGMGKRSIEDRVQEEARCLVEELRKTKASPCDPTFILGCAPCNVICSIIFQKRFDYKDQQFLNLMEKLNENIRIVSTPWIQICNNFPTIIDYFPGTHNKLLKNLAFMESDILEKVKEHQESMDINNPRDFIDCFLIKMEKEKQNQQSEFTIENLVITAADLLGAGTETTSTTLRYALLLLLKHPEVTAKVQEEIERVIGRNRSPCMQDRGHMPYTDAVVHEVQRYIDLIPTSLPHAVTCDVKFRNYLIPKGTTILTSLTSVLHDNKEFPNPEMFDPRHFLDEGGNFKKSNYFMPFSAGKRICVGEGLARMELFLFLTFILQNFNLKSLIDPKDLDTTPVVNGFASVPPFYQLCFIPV
# Cytochrome P450 3A4 (Homo sapiens), sequence (P08684 whole entry, looked up): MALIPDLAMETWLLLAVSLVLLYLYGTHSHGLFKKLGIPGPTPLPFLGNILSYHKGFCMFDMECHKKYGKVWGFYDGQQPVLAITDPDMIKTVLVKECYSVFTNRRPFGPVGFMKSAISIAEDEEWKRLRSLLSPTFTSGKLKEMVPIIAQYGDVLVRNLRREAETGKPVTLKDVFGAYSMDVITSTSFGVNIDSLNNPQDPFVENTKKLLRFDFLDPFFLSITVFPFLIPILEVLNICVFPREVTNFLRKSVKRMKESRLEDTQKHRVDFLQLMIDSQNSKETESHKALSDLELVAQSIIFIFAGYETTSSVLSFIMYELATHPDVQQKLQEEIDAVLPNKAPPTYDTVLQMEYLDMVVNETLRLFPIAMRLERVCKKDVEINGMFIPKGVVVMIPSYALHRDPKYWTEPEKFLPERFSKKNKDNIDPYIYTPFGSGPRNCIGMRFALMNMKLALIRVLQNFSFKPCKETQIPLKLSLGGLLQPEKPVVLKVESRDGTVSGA
# Broad substrate specificity ATP-binding cassette transporter ABCG2 (Homo sapiens), sequence (Q9UNQ0 whole entry, looked up): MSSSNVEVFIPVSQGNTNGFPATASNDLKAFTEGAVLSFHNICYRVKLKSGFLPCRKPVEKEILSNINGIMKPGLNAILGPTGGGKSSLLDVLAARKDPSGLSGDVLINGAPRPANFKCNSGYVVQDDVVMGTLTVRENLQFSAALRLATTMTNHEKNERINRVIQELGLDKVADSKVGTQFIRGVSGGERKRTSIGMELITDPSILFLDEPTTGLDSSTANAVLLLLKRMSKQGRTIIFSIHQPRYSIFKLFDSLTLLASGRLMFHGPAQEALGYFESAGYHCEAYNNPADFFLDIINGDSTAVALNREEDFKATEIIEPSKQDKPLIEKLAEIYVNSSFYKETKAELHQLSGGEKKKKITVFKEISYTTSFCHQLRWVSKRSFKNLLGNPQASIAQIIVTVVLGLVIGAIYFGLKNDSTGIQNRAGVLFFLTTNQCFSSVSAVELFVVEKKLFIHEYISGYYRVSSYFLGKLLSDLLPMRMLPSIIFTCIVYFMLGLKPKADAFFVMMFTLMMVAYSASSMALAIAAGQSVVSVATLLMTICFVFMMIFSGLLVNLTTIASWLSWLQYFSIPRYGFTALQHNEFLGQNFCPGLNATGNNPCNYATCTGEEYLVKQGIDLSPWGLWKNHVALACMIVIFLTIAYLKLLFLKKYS
compound,measurement,setting,value
CC1(C)CCC(=Cc2ccc(Cl)cc2)C1(O)Cn1cncn1 (stereo unspecified),AC50,[1],253 µM (active)
same,outcome,[2],inactive
same,AC50,[3],3.58 µM (active)
same,outcome,[4],inactive
same,outcome,[5],inactive
same,AC50,[6],4.01 µM (active)
COC(=O)NC(=S)Nc1ccccc1NC(=S)NC(=O)OC,AC50,[1],0.486 µM (active)
same,AC50,[7],12.2 µM (active)
same,AC50,[3],7.45 µM (active)
same,outcome,[5],inactive
same,AC50,[8],3.45 µM (active)
CC(C)Nc1nc(Cl)nc(NC(C)C)n1,outcome,[1],inactive
same,AC50,[7],7.72 µM (active)
same,AC50,[3],3.26 µM (active)
same,AC50,[9],6.2 µM (active)
same,outcome,[10],inactive
same,outcome,[11],inactive
same,AC50,[5],4.11 µM (active)
same,AC50,[8],3.54 µM (active)
CC(C)N1C(=O)N(c2ccccc2)CSC1=NC(C)(C)C,AC50,[1],1.48 µM (active)
same,AC50,[9],20 µM (active)
same,outcome,[12],inactive
same,outcome,[5],inactive
same,AC50,[8],8.18 µM (active)
same,outcome,[13],inactive
CCN(CC)c1nc(C)cc(OP(=S)(OC)OC)n1,AC50,[1],14.8 µM (active)
same,AC50,[7],3.97 µM (active)
same,AC50,[3],0.902 µM (active)
same,AC50,[9],3.81 µM (active)
same,outcome,[4],inactive
same,outcome,[5],inactive
same,AC50,[8],3.58 µM (active)
COCc1cnc(C2=NC(C)(C(C)C)C(=O)N2)c(C(=O)O)c1 (stereo unspecified),AC50,[1],5.5 µM (active)
same,outcome,[14],inactive
same,outcome,[5],inactive
same,outcome,[8],inactive
CSC(=O)c1c(C(F)F)nc(C(F)(F)F)c(C(=O)SC)c1CC(C)C,AC50,[1],9.65 µM (active)
same,outcome,[14],inactive
same,outcome,[15],inactive
same,outcome,[12],inactive
same,outcome,[11],inactive
same,outcome,[5],inactive
same,AC50,[8],0.645 µM (active)
COC(=O)c1c(C(F)F)nc(C(F)(F)F)c(C2=NCCS2)c1CC(C)C,AC50,[1],51.4 µM (active)
same,outcome,[2],inactive
same,AC50,[3],7.48 µM (active)
same,outcome,[16],inactive
same,outcome,[9],inactive
same,AC50,[4],20 µM (active)
same,outcome,[5],inactive
same,AC50,[8],1.9 µM (active)
same,outcome,[13],inactive
CNC(=O)N(C)c1nnc(C(C)(C)C)s1,outcome,[1],inactive
same,outcome,[3],inactive
same,outcome,[15],inactive
same,outcome,[9],inactive
same,outcome,[12],inactive
same,outcome,[5],inactive
same,outcome,[13],inactive
CC(C)=CC1C(C(=O)OCc2coc(Cc3ccccc3)c2)C1(C)C (stereo unspecified),AC50,[1],1.71 µM (active)
same,outcome,[15],inactive
same,outcome,[12],inactive
same,outcome,[10],inactive
same,outcome,[5],inactive
same,AC50,[6],20 µM (active)
same,outcome,[13],inactive
